Laboratory results: PMC8384837, “Expanding the binding specificity for RNA recognition by a PUF domain”
Positions count from the first letter of the chain named.

Legend:
Assay in all cases: yeast three-hybrid, YBZ-1, SC-Leu-His + 0.5 mM 3-AT, 4 days
Conditions in all cases: tags: N-Gal4 AD-HA kept; label: inside an RPR1-promoter hybrid RNA with tandem MS2 sites; ssRNA
[1] = biological target: PUM1 PUF domain R7-RGK (Homo sapiens, UniProt Q14671 828-1176, S1079R;N1080G;E1083K)
Procedure, shortened: (§1)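 Sequencing with Illumina followed PCR amplification of the repeat regions from transformants grown four days on SC-Leu (input) or SC-Leu-His + 0.5 mM 3-AT (selection). The transformants were strain YBZ-1 with a LexA–MS2 coat fusion and a HIS3 reporter, carrying Pumilio-1 PUF domain libraries and matching RNA elements. The interaction score is the log change in variant frequency from input to selection, computed in log2 with a pseudocount of 1 for absent variants.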

[2] = biological target: PUM1 PUF domain R7-KPI (Homo sapiens, UniProt Q14671 828-1176, S1079K;N1080P;E1083I)
Procedure, shortened: as §1

[3] = biological target: PUM1 PUF domain R7-LFG (Homo sapiens, UniProt Q14671 828-1176, S1079L;N1080F;E1083G)
Procedure, shortened: as §1

[4] = biological target: PUM1 PUF domain R5-SQG (Homo sapiens, UniProt Q14671 828-1176, C1007S;R1008Q;Q1011G)
Procedure, shortened: as §1

[5] = biological target: PUM1 PUF domain R5-AGD (Homo sapiens, UniProt Q14671 828-1176, C1007A;R1008G;Q1011D)
Procedure, shortened: as §1

[6] = biological target: PUM1 PUF domain R5-GKE (Homo sapiens, UniProt Q14671 828-1176, C1007G;R1008K;Q1011E)
Procedure, shortened: as §1

[7] = biological target: PUM1 PUF domain R5-SMG (Homo sapiens, UniProt Q14671 828-1176, C1007S;R1008M;Q1011G)
Procedure, shortened: as §1

[8] = biological target: PUM1 PUF domain R5-GSR (Homo sapiens, UniProt Q14671 828-1176, C1007G;R1008S;Q1011R)
Procedure, shortened: as §1

[9] = biological target: PUM1 PUF domain R5-ERF (Homo sapiens, UniProt Q14671 828-1176, C1007E;Q1011F)
Procedure, shortened: as §1

[10] = biological target: PUM1 PUF domain R5-KRG (Homo sapiens, UniProt Q14671 828-1176, C1007K;Q1011G)
Procedure, shortened: as §1

[11] = biological target: T1, PUM1 PUF domain R6-CWS (Homo sapiens, UniProt Q14671 828-1176, N1043C;Y1044W;Q1047S)
T1 sequence: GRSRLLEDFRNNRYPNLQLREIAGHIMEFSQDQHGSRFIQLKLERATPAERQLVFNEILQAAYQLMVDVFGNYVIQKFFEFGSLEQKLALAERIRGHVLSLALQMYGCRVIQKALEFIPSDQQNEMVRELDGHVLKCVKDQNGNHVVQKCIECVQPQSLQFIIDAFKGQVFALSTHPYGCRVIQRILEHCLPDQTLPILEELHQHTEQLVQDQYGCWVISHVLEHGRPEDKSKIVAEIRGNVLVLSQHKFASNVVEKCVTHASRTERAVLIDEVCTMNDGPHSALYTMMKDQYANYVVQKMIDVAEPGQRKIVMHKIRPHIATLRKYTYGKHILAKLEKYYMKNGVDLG
Procedure, shortened: as §1

[12] = biological target: T2, PUM1 PUF domain R6-VFY (Homo sapiens, UniProt Q14671 828-1176, N1043V;Y1044F;Q1047Y)
T2 sequence: T1 sequence with C216V, W217F, S220Y
Procedure, shortened: as §1

“GGCUAGAACUAGUGGAUCCCCCGGCGCCCGGCGGCUCGAGCCCGGGUAAGUCUAAAUAGUCUGCAUGCCGCCGGGCGCCAUGCCUGCAGGUCGACUCUAGAAAACAUG” was tested, and the binding signal [1] was 5.3 log2 enrichment (interaction score), the binding signal [2] was 3.61 log2 enrichment (interaction score) and the binding signal [3] was 3.01 log2 enrichment (interaction score).

In the case of “GGCUAGAACUAGUGGAUCCCCCGGCGCCCGGCGGCUCGAGCCCGGGUAAGUGUGAAUAGUCUGCAUGCCGCCGGGCGCCAUGCCUGCAGGUCGACUCUAGAAAACAUG”, the binding signal [4] is reported as 3.41 log2 enrichment (interaction score), the binding signal [5] is reported as 3.87 log2 enrichment (interaction score) and the binding signal [6] is reported as 4.81 log2 enrichment (interaction score). For the same sequence, the binding signal [7] was 2.11 log2 enrichment (interaction score).

In the case of “GGCUAGAACUAGUGGAUCCCCCGGCGCCCGGCGGCUCGAGCCCGGGUAAGUGUCAAUAGUCUGCAUGCCGCCGGGCGCCAUGCCUGCAGGUCGACUCUAGAAAACAUG”, the binding signal [8] is reported as 5.07 log2 enrichment (interaction score), the binding signal [9] is reported as 3.35 log2 enrichment (interaction score) and the binding signal [10] is reported as 3.68 log2 enrichment (interaction score). The binding signal [6] was 1.37 log2 enrichment (interaction score).

For “GGCUAGAACUAGUGGAUCCCCCGGCGCCCGGCGGCUCGAGCCCGGGUAAGUGAAAAUAGUCUGCAUGCCGCCGGGCGCCAUGCCUGCAGGUCGACUCUAGAAAACAUG”, the binding signal [11] was 5.26 log2 enrichment (interaction score) and the binding signal [12] was 6.28 log2 enrichment (interaction score).
